Measured values as given in the supplement of paper PMC12669032.
Values without a mark were called inactive.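 Rule for the calls: active = AUC reduced over 20% with Padj below 0.05 in at least 2 of 3 replicates; inactive = otherwise.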

Legend:
Experiment in all cases: growth AUC relative to DMSO control (median of replicates) (fraction); higher = more growth (less inhibition), active = hit call of the paper
Details in all cases: 20 µM; 24 h
Coprococcus comes = system: Coprococcus comes
In short: (§1)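 In round-bottom 96-well plates sealed with pierced gas-permeable seals, gut bacterial monocultures in mGAM were grown anaerobically at 37 °C from OD600 0.05 with 20 µM compound (1% DMSO). OD600 readings were taken hourly for 24 h, and the minimum OD was set to 0. Area under the growth curve was then normalised to the plate median of solvent-only wells, or to row and column medians on the industrial chemical plate. The value given is the median of three biological replicates grown on separate days.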

Escherichia coli ED1a = system: Escherichia coli ED1a
In short: as §1

Escherichia coli IAI1 = system: Escherichia coli IAI1
In short: as §1

Eubacterium rectale = system: Eubacterium rectale
In short: as §1

[1] = system: Fusobacterium nucleatum subsp. animalis
In short: as §1

Lactobacillus gasseri = system: Lactobacillus gasseri
In short: as §1

Lactobacillus paracasei = system: Lactobacillus paracasei
In short: as §1

Odoribacter splanchnicus = system: Odoribacter splanchnicus
In short: as §1

[2] = system: Parabacteroides distasonis
In short: as §1

Parabacteroides merdae = system: Parabacteroides merdae
In short: as §1

Roseburia intestinalis = system: Roseburia intestinalis
In short: as §1

Streptococcus salivarius = system: Streptococcus salivarius
In short: as §1

Cc1[nH]c(=O)n(C(C)(C)C)c(=O)c1Cl
growth AUC (Coprococcus comes): 0.999
growth AUC (Escherichia coli ED1a): 0.983
growth AUC (Escherichia coli IAI1): 0.942
growth AUC (Eubacterium rectale): 1.01
growth AUC [1]: 0.978
growth AUC (Lactobacillus gasseri): 0.927
growth AUC (Lactobacillus paracasei): 1.06
growth AUC (Odoribacter splanchnicus): 1.02
growth AUC [2]: 0.968
growth AUC (Parabacteroides merdae): 0.995
growth AUC (Roseburia intestinalis): 0.986
growth AUC (Streptococcus salivarius): 1.02

CCCCc1c(C)nc(N(C)C)[nH]c1=O
growth AUC (Coprococcus comes): 1
growth AUC (Escherichia coli ED1a): 0.976
growth AUC (Escherichia coli IAI1): 0.913
growth AUC (Eubacterium rectale): 0.825
growth AUC [1]: 1.09
growth AUC (Lactobacillus gasseri): 1
growth AUC (Lactobacillus paracasei): 0.896
growth AUC (Odoribacter splanchnicus): 1.05
growth AUC [2]: 1.03
growth AUC (Parabacteroides merdae): 1.01
growth AUC (Roseburia intestinalis): 0.959
growth AUC (Streptococcus salivarius): 1.02

O=C1C=CC(=O)C=C1
growth AUC (Coprococcus comes): 1.02
growth AUC (Escherichia coli ED1a): 1.01
growth AUC (Escherichia coli IAI1): 1.01
growth AUC (Eubacterium rectale): 0.986
growth AUC [1]: 0.983
growth AUC (Lactobacillus gasseri): 1.04
growth AUC (Lactobacillus paracasei): 1
growth AUC (Odoribacter splanchnicus): 0.975
growth AUC [2]: 1.03
growth AUC (Parabacteroides merdae): 1.01
growth AUC (Roseburia intestinalis): 1.08
growth AUC (Streptococcus salivarius): 0.979

Cc1ccc2nc3sc(=O)sc3nc2c1
growth AUC (Coprococcus comes): 0.964
growth AUC (Escherichia coli ED1a): 0.969
growth AUC (Escherichia coli IAI1): 0.948
growth AUC (Eubacterium rectale): 1.02
growth AUC [1]: 1.04
growth AUC (Lactobacillus gasseri): 0.915
growth AUC (Lactobacillus paracasei): 0.954
growth AUC (Odoribacter splanchnicus): 1.14
growth AUC [2]: 0.924
growth AUC (Parabacteroides merdae): 0.954
growth AUC (Roseburia intestinalis): 0.892
growth AUC (Streptococcus salivarius): 0.983

CCCSP(=S)(OCC)Oc1ccc(SC)cc1 (stereo unspecified)
growth AUC (Coprococcus comes): 1.04
growth AUC (Escherichia coli ED1a): 1.01
growth AUC (Escherichia coli IAI1): 0.959
growth AUC (Eubacterium rectale): 0.985
growth AUC [1]: 1.07
growth AUC (Lactobacillus gasseri): 0.946
growth AUC (Lactobacillus paracasei): 1.02
growth AUC (Odoribacter splanchnicus): 1.07
growth AUC [2]: 0.98
growth AUC (Parabacteroides merdae): 0.996
growth AUC (Roseburia intestinalis): 1.06
growth AUC (Streptococcus salivarius): 0.93

O=c1[nH]c(Cl)c(Cl)cc1Cl
growth AUC (Coprococcus comes): 0.998
growth AUC (Escherichia coli ED1a): 0.952
growth AUC (Escherichia coli IAI1): 0.983
growth AUC (Eubacterium rectale): 0.991
growth AUC [1]: 1.04
growth AUC (Lactobacillus gasseri): 0.928
growth AUC (Lactobacillus paracasei): 0.984
growth AUC (Odoribacter splanchnicus): 0.942
growth AUC [2]: 0.921
growth AUC (Parabacteroides merdae): 1.01
growth AUC (Roseburia intestinalis): 0.993
growth AUC (Streptococcus salivarius): 0.998

COC(=O)c1sccc1S(=O)(=O)NC(=O)Nc1nc(C)nc(OC)n1
growth AUC (Coprococcus comes): 0.962
growth AUC (Escherichia coli ED1a): 0.97
growth AUC (Escherichia coli IAI1): 0.967
growth AUC (Eubacterium rectale): 1.14
growth AUC [1]: 0.975
growth AUC (Lactobacillus gasseri): 0.859
growth AUC (Lactobacillus paracasei): 1.03
growth AUC (Odoribacter splanchnicus): 1.01
growth AUC [2]: 0.969
growth AUC (Parabacteroides merdae): 0.973
growth AUC (Roseburia intestinalis): 0.947
growth AUC (Streptococcus salivarius): 0.859

CCOP(=S)(OCC)SCCS(=O)CC (stereo unspecified)
growth AUC (Coprococcus comes): 0.971
growth AUC (Escherichia coli ED1a): 0.985
growth AUC (Escherichia coli IAI1): 0.98
growth AUC (Eubacterium rectale): 1.11
growth AUC [1]: 1.02
growth AUC (Lactobacillus gasseri): 0.941
growth AUC (Lactobacillus paracasei): 0.948
growth AUC (Odoribacter splanchnicus): 1.06
growth AUC [2]: 1.01
growth AUC (Parabacteroides merdae): 1
growth AUC (Roseburia intestinalis): 0.965
growth AUC (Streptococcus salivarius): 0.973

ClC1=C(Cl)C2(Cl)C3C(Cl)C=CC3C1(Cl)C2(Cl)Cl (stereo unspecified)
growth AUC (Coprococcus comes): 0.989
growth AUC (Escherichia coli ED1a): 1.02
growth AUC (Escherichia coli IAI1): 1
growth AUC (Eubacterium rectale): 1.09
growth AUC [1]: 1.12
growth AUC (Lactobacillus gasseri): 0.856
growth AUC (Lactobacillus paracasei): 0.967
growth AUC (Odoribacter splanchnicus): 0.964
growth AUC [2]: 0.842
growth AUC (Parabacteroides merdae): 1.02
growth AUC (Roseburia intestinalis): 0.918
growth AUC (Streptococcus salivarius): 0.928

Cc1cc(C(C#N)c2ccc(Cl)cc2)c(Cl)cc1NC(=O)c1cc(I)cc(I)c1O (stereo unspecified)
growth AUC (Coprococcus comes): 0.275 (active)
growth AUC (Escherichia coli ED1a): 0.958
growth AUC (Escherichia coli IAI1): 0.953
growth AUC (Eubacterium rectale): 0.072 (active)
growth AUC [1]: 0.702 (active)
growth AUC (Lactobacillus gasseri): 0.0202 (active)
growth AUC (Lactobacillus paracasei): 0.0904 (active)
growth AUC (Odoribacter splanchnicus): 0.017 (active)
growth AUC [2]: 0.0201 (active)
growth AUC (Parabacteroides merdae): 0.00673 (active)
growth AUC (Roseburia intestinalis): 0.15 (active)
growth AUC (Streptococcus salivarius): 0.0175 (active)

C=C/C=C/CC1=C(C)C(OC(=O)[C@@H]2C(/C=C(\C)C(=O)OC)C2(C)C)CC1=O.C=C/C=C/CC1=C(C)[C@@H](OC(=O)[C@@H]2C(C=C(C)C)C2(C)C)CC1=O (stereo partly specified)
growth AUC (Coprococcus comes): 0.953
growth AUC (Escherichia coli ED1a): 1.01
growth AUC (Escherichia coli IAI1): 0.966
growth AUC (Eubacterium rectale): 0.858
growth AUC [1]: 1.04
growth AUC (Lactobacillus gasseri): 1.02
growth AUC (Lactobacillus paracasei): 0.864
growth AUC (Odoribacter splanchnicus): 0.985
growth AUC [2]: 0.954
growth AUC (Parabacteroides merdae): 0.932
growth AUC (Roseburia intestinalis): 1.02
growth AUC (Streptococcus salivarius): 0.947

N#CC(CCc1ccc(Cl)cc1)(Cn1cncn1)c1ccccc1 (stereo unspecified)
growth AUC (Coprococcus comes): 0.969
growth AUC (Escherichia coli ED1a): 1.03
growth AUC (Escherichia coli IAI1): 1.02
growth AUC (Eubacterium rectale): 1.07
growth AUC [1]: 0.942
growth AUC (Lactobacillus gasseri): 0.904
growth AUC (Lactobacillus paracasei): 0.952
growth AUC (Odoribacter splanchnicus): 0.88
growth AUC [2]: 0.57 (active)
growth AUC (Parabacteroides merdae): 0.96
growth AUC (Roseburia intestinalis): 0.911
growth AUC (Streptococcus salivarius): 0.934

Cc1cccc2sc3nncn3c12
growth AUC (Coprococcus comes): 0.98
growth AUC (Escherichia coli ED1a): 0.987
growth AUC (Escherichia coli IAI1): 0.977
growth AUC (Eubacterium rectale): 0.939
growth AUC [1]: 0.988
growth AUC (Lactobacillus gasseri): 1.05
growth AUC (Lactobacillus paracasei): 0.957
growth AUC (Odoribacter splanchnicus): 1.03
growth AUC [2]: 0.991
growth AUC (Parabacteroides merdae): 1
growth AUC (Roseburia intestinalis): 0.976
growth AUC (Streptococcus salivarius): 1.02
